In PubChem BioAssay AID602144 (Vanderbilt Specialized Chemistry Center, 2011) one finds remaining activity data, which are given here for 40 compounds.

Unmarked numbers belong to inactive results. Activity calls are given as the source filed them. No stated cut-off is given here; in the data, active means remaining activity below about 50%; inactive means the rest.

Chain of Phospholipase D1 (Homo sapiens) (Q13393 whole entry, looked up): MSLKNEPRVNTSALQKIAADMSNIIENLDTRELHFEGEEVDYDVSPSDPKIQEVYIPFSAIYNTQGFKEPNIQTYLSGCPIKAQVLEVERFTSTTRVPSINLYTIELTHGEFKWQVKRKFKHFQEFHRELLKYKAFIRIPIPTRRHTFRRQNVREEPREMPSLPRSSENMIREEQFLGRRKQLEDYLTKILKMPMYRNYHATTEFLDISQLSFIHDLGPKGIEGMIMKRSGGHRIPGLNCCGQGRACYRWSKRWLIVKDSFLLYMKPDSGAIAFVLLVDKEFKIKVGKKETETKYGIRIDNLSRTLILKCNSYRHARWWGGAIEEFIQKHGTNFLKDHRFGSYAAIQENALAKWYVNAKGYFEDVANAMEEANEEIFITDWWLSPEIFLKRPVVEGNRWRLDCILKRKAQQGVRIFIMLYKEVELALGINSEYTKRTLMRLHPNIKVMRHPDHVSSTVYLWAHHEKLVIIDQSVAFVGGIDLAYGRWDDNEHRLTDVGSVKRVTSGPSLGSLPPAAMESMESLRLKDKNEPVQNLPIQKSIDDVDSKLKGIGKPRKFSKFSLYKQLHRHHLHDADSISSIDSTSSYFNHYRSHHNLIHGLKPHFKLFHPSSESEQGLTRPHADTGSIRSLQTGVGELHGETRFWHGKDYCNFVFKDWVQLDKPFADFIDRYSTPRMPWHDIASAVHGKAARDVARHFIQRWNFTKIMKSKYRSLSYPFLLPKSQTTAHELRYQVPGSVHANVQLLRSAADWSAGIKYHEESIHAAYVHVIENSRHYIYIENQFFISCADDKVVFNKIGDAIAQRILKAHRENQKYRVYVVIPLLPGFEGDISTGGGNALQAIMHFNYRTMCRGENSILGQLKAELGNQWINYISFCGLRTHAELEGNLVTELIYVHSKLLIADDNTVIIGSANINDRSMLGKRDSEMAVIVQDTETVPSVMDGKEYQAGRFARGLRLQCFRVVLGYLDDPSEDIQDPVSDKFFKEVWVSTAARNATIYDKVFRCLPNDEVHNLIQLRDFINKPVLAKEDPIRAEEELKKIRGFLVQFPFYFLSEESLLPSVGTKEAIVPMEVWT
Chain of Phospholipase D1 (Homo sapiens) (Q13393 whole entry, looked up): as above

The assay addresses Phospholipase D1 (Homo sapiens) (UniProt Q13393). Nature of the assay: PLD1 inhibitors in cells, Calu-1 cells, single concentration (AID 602144).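 Further: tested at 200 nM.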 Conditions: cellular PLD1 activity, stronger effect = lower value.
`C[C@@H](CN1CCC(n2nnc3cc(C(F)(F)F)ccc32)CC1)NC(=O)c1cnc2ccccc2c1`: the remaining activity was 101%.

Take `O=C(N[C@@H](Cc1ccccc1)CN1CCC(n2c(=O)[nH]c3ccccc32)CC1)c1cnc2ccccc2c1`: the remaining activity was 116%.

For `O=C(NCCN1CCN(c2ccncc2)CC1)c1ccc(F)cc1`, the remaining activity is 126%.

Turning to `C[C@@H](CN1CCC2(CCc3ccccc32)CC1)NC(=O)c1cnc2ccccc2c1`, the remaining activity is 129%.

For the compound `COc1cccc(N2CCN(CCNC(=O)c3ccc(F)cc3)CC2)c1`, the remaining activity is 110%.

On to `C[C@@H](CN1CCC(n2c(=O)[nH]c3cc(I)ccc32)CC1)NC(=O)c1ccc(Cl)cc1`, for which the remaining activity was 15.5% (active).

Take `O=C(NCCN1CCC(n2c(=O)[nH]c3ccccc32)CC1)c1cc(-c2ccccc2)no1`: the remaining activity is 62.9%.

With `C[C@@H](CN1CCC2(CCc3ccccc32)CC1)NC(=O)c1ccc2ccccc2c1`, the remaining activity is 91.4%.

For the compound `O=C(CCCN1CCC(O)(c2ccc(Cl)cc2)CC1)c1ccc(F)cc1`, the remaining activity was 80.1%.

`O=C(NCCN1CCC2(CC1)CNc1ccccc12)C1CC1c1ccccc1` (stereo not given): the remaining activity is 113%.

Turning to `O=C1c2ccccc2C(=O)N1CCCN1CCC(c2nc3ccccc3[nH]2)CC1`, the remaining activity was 95.3%.

For the compound `O=C(NCCN1CCC(n2c(=O)[nH]c3ccc(F)cc32)CC1)c1ccc(Cl)c(Cl)c1`, the remaining activity was 0% (active).

Turning to `O=c1[nH]c2ccccc2n1C1CCN(CCN2CCCC2)CC1`, the remaining activity was 112%.

As to `O=C1Cc2cc(CCN3CCN(c4nsc5ccccc45)CC3)c(Cl)cc2N1`, the remaining activity is 75.1%.

Consider `O=C(NCCN1CCN(c2ccccn2)CC1)c1ccc(C(F)(F)F)cc1`, for which the remaining activity is 152%.

As to `O=C(CCN1CCC(n2c(=O)[nH]c3ccccc32)CC1)NCc1ccc(Cl)cc1`, the remaining activity is 98.9%.

Take `O=C(NCCN1CCC2(C=Cc3ccccc32)CC1)c1ccc2ccccc2c1`: the remaining activity is 127%.

Take `NC1(CN2CCC(n3c(=O)[nH]c4ccccc43)CC2)CCCC1` (tested in a mixture with another compound): the remaining activity is 86.8%.

With `O=c1[nH]c2ccccc2n1C1CCN(CCNC(=S)Nc2ccccc2F)CC1`, the remaining activity is 109%.

`O=C(NCCN1CCC2(CC1)CCN(c1ccccc1)C2=O)c1cnc2ccccc2c1`: the remaining activity is 109%.

Turning to `CN(C)c1cccc2c(S(=O)(=O)NCCN3CCC(n4c(=O)[nH]c5ccccc54)CC3)cccc12`, the remaining activity is 127%.

As to `C[C@@H](CN1CCC(n2c(=O)[nH]c3cc(-c4ccsc4)ccc32)CC1)NC(=O)[C@H]1C[C@@H]1c1ccccc1`, the remaining activity was 41.3% (active).

For the compound `Cn1c(C(=O)NCCN2CCN(c3ccncc3)CC2)cc2ccccc21`, the remaining activity was 188%.

Take `C[C@@H](CN1CCC2(CC1)CCN(C)C2=O)NC(=O)c1cnc2ccccc2c1`: the remaining activity was 127%.

`C[C@H](CN1CCC(n2nnc3ccccc32)CC1)NC(=O)c1ccc2ccccc2c1`: the remaining activity is 27.1% (active).

Turning to `COc1cccc(N2CCN(CCNC(=O)c3ccc(C(F)(F)F)cc3)CC2)c1`, the remaining activity was 102%.

`Nc1cccc(Cl)c1C(=O)NCCN1CCC(n2c(=O)[nH]c3ccccc32)CC1`: the remaining activity is 89.2%.

On to `C[C@@H](CN1CCC(n2c(=O)[nH]c3cc(I)ccc32)CC1)NC(=O)c1ccc2ccccc2c1`, for which the remaining activity is 20.1% (active).

Consider `Cc1cccc(C(=O)NCCN2CCC(n3c(=O)[nH]c4ccccc43)CC2)n1`, for which the remaining activity was 26.7% (active).

For the compound `C[C@@H](CN1CCC(n2c(=O)[nH]c3ccccc32)CC1)NC(=O)c1cccnc1`, the remaining activity was 41.1% (active).

Regarding `O=c1[nH]c2ccccc2n1C1CCN(CCNS(=O)(=O)c2cccc3cccnc23)CC1`, the remaining activity was 121%.

With `Cc1ccc(S(=O)(=O)NCCN2CCC(n3c(=O)[nH]c4ccccc43)CC2)cc1`, the remaining activity is 104%.

Consider `CC(C(=O)NCCN1CCN(c2ccncc2)CC1)(c1ccccc1)c1ccccc1`, for which the remaining activity was 204%.

Consider `C[C@@H](CN1CCC2(CNCc3ccccc32)C1)NC(=O)c1ccc2ccccc2c1` (stereo not given in full), for which the remaining activity was 95.4%.

As to `O=C(NCCN1CCC(n2c(=O)[nH]c3ccccc32)CC1)c1ncccn1`, the remaining activity was 120%.

As to `O=C(NCCN1CCC2(C=Cc3ccccc32)CC1)c1cnc2ccccc2c1`, the remaining activity was 126%.

`O=C(NCCN1CCC(n2c(=O)[nH]c3ccccc32)CC1)c1cc2ccccc2c2ccccc12`: the remaining activity is 7.23% (active).

Regarding `CCCS(=O)(=O)NCCN1CCC(n2c(=O)[nH]c3ccccc32)CC1`, the remaining activity was 120%.

On to `O=C(NCCN1CCC2(CCc3ccccc32)CC1)[C@H]1C[C@@H]1c1ccccc1`, for which the remaining activity was 125%.

With `O=C(NCCN1CCC(n2c(=O)[nH]c3ccccc32)CC1)C1C=Cc2ccccc2C1` (stereo not given), the remaining activity is 33% (active).

As a reminder, the remaining activity is the signal under treatment as a percentage of the control signal.
